sEH act: soluble epoxide hydrolase activators, primary screen, biochemical, human sEH | Bifunctional epoxide hydrolase 2 (Homo sapiens), P34913 | purified human sEH enzymatic activity, activator screen | activation, % at 2 µM | 91,000 tested, 0.04% active | AID 717, 2007; in the data active means activation above about 37%
sEH inhibitor: soluble epoxide hydrolase inhibitors, primary screen, biochemical, human sEH | Bifunctional epoxide hydrolase 2 (Homo sapiens), P34913 | recombinant human sEH enzymatic activity assay | inhibition, % at 2 µM | 91,000 tested, 0.34% active | AID 707, 2007; in the data active means inhibition above about 80%
CYP2C9 activ: human CYP2C9 activators, primary screen, biochemical, luminescence; Cytochrome P450 2C9 (Homo sapiens), P11712; recombinant CYP2C9, luciferin-H conversion; stronger effect = higher value; factor 1 = untreated enzyme, 0 = blocked; activation factor at 5 µM; 96,000 tested, 1.4% active;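 active means activation factor of 2 or more for CYP2C9 at a 5 µM dose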;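 further: 0 = sulfaphenazole-blocked wells and 1 = vehicle-only wells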
CYP2C19 activ: human CYP2C19 activators, primary screen, biochemical, luminescence; Cytochrome P450 2C19 (Homo sapiens), P33261; recombinant CYP2C19, luciferin-H EGE luminescence; stronger effect = higher value; 0 = fully inhibited enzyme, 1 = untreated enzyme; activation factor at 5 µM; 96,000 tested, under 10 active; AID 1025, 2008;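 active means activation factor of at least 2 at 5 µM in the primary screen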;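 further: 0 = wells with 2.5 mM tranylcypromine and 1 = vehicle-only wells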
Target sequence (P33261 whole entry, looked up): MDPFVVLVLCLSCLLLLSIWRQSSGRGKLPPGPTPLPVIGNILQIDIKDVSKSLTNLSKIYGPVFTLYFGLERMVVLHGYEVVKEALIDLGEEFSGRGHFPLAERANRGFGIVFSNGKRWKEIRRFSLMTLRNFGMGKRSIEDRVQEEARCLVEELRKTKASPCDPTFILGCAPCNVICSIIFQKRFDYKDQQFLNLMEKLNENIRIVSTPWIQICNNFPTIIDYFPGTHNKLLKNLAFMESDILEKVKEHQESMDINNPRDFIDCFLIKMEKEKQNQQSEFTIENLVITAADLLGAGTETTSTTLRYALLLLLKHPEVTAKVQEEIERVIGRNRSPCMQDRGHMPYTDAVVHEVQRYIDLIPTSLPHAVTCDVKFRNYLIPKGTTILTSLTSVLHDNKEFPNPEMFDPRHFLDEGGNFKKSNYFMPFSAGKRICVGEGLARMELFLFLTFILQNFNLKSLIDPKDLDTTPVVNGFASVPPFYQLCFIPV
CYP2C19 inhib: blockers of cytochrome P450 2C19 activity – biochemical, luminescence, ADME assay, primary screen; CYP2C19 Supersomes, luciferin-H EGE luminescence, 30 min; inhibition, % at 5 µM; 96,000 tested, 21% active; AID 778, 2007;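 active means CYP2C19 inhibition above a set limit at 5 µM in the primary screen, cut at about 50% in these data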;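 further: plate controls were negative control wells for no effect and 2.5 mM tranylcypromine positive control for full effect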
CYP2C9 inhib: blockers of cytochrome P450 2C9 activity – biochemical, luminescence, ADME assay, primary screen; inhibition, % at 5 µM; CYP2C9 Supersomes, luciferin-H conversion; AID 777, 2007; P11712; 96,000 tested, 20% active;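 active means blocking of liver enzyme CYP2C9 beyond about 50% at 5 µM, limit read from the data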
* = called active by the depositor; / = no result shown. Compounds with a hit are over-represented: about 27% of the library has one in this group of screens.

SMILES	sEH act	sEH inhibitor	CYP2C9 activ	CYP2C19 activ	CYP2C19 inhib	CYP2C9 inhib
COc1ccc(OC)c(C2C(C(=O)c3ccc(C)o3)=C(O)C(=O)N2CCCN2CCOCC2)c1 (stereo unspecified)	-3	3	/	/	/	/
COc1ccc(CN2C(=O)C3C4C=CC(C4)C3C2=O)cc1 (stereo unspecified)	12	-11	0.9	0.8	16	8
COC(=O)c1ccc(C2C(C(=O)OCC(C)C)=C(C)N=C3SCCC(=O)N32)cc1 (stereo unspecified)	14	-15	0.4	0.2	76*	62*
COc1ccc(NC(=O)CCN2CCC(C)CC2)cc1	-4	2	0.9	0.9	8	7
Cc1ccc(-n2c(SCC3CCCCO3)nnc2-c2ccco2)cc1 (stereo unspecified)	-6	9	0.4	0.9	13	58*
Cc1ccc(-c2cc(C(F)F)n3ncc(C(=O)NCc4ccco4)c3n2)cc1	/	/	0.6	0.8	24	44
Cc1ccc2nc(SCC(=O)N3c4ccccc4CC3C)c(C)cc2c1 (stereo unspecified)	-1	-1	0.3	0.6	38	67*
CC(C)Sc1nnc(-c2c[nH]c3ccccc23)n1C	/	/	0.8	0.3	68*	19
O=S(=O)(c1ccccc1)c1nc(-c2ccco2)oc1N1CCOCC1	-16	14	0.9	0.6	39	14
N#Cc1c(SCc2cccc(Cl)c2)sc(C(=O)c2ccccc2)c1N	1	-3	0.1	0.2	81*	89*
Cc1nc(=O)c(-c2ccccc2)c(C)n1CCCCCC(=O)O	-5	4	1	1	-4	0
CCOC(=O)c1[nH]c2ccccc2c1NC(=O)C(C)(C)C	16	-14	0.6	1	2	40
O=C(CSc1nnnn1Cc1ccccc1)NCCc1ccccc1	/	/	0.7	0.8	20	33
CC(C)CN(CC(C)C)S(=O)(=O)N1CCC(C(=O)NCCc2ccc(Cl)cc2)CC1	-69	68	0.5	0.5	54*	54*
O=S(=O)(NCC(c1cccnc1)N1CCN(c2ccccc2F)CC1)c1cccs1 (stereo unspecified)	15	-17	0.3	0.1	86*	66*
Cc1cccc(-n2nnnc2SCC(=O)NCCN2C(=O)CSC2=O)c1	-7	9	1.7	0.2	77*	-71
Cc1cccc(OCc2nc3ccccc3c(=O)n2N)c1	3	-3	0.6	0.7	35	39
O=S(=O)(c1cccc2cccnc12)N1CCOCC1	1	-1	4*	0.6	39	-301
CCOC(=O)CNC(=O)CSc1nnc(-c2cccc(C)c2)n1-c1ccc(OC)cc1	-1	0	0.7	0.3	69*	31
COc1cccc(C2CC(c3ccccc3)Nc3ncnn32)c1 (stereo unspecified)	7	-4	0.6	0.1	95*	44
C=CCNC(=O)c1onc(CSc2cc(C)ccc2C)c1C(=O)O	2	4	0.2	0.9	9	77*
O=[N+]([O-])c1ccccc1CNC(Cc1ccccc1)c1ccccc1 (stereo unspecified)	14	-14	0.6	0.1	90*	40
CCC(=O)Nc1ccccc1-c1nnn(CC(=O)N2c3ccccc3CC2C)n1 (stereo unspecified)	-4	5	0.2	0.6	45	78*
COc1ccc(CCn2c(C)c(C(C)=O)c3cc(OC(=O)c4ccco4)ccc32)cc1OC	4	-3	0.1	0.2	83*	87*
CCN(CC)C(=O)C1CCCN(c2ccc([N+](=O)[O-])cc2/C=N/NC(=O)c2cccc([N+](=O)[O-])c2)C1 (stereo unspecified)	6	-7	0.6	0.6	38	45
SMILES	sEH act	sEH inhibitor	CYP2C9 activ	CYP2C19 activ	CYP2C19 inhib	CYP2C9 inhib
CCC(NS(=O)(=O)c1ccc(C)cc1)C(=O)N1CCC2(O)CCCCC2C1 (stereo unspecified)	9	-8	1.4	1	0	-35
Cc1cc(Cl)cc(C)c1OCCCCN1CCOCC1	-10	13	1	0.5	54*	0
Cc1c(Cl)cccc1NC(=O)CCN1CCCCC1	0	-2	1.1	1.2	-19	-14
O=C(NCc1cccnc1)c1cccc(Cl)c1	9	-6	1.2	0.3	73*	-23
CC(C)CNC(=O)c1cc2nc(C3CC3)cc(C(F)(F)F)n2n1	4	-2	/	/	/	/
CC(C)C(=O)N(c1ccc2oc(=O)sc2c1)S(=O)(=O)c1cccs1	-3	4	0.4	0	97*	61*
C=CCOc1c(CNc2ncn[nH]2)cccc1OC	-3	3	1	0.9	12	5
Cc1ccc2nc(-c3ccccn3)cc(C(=O)NC3CCN(C)CC3)c2c1	9	-6	0.9	1	-3	11
CC(O)CNc1nc2ccccc2n1CC(=O)NCCc1ccc(Cl)cc1 (stereo unspecified)	7	-9	0.6	0.5	50*	36
COC(=O)Nc1ccc(S(=O)(=O)N(CCO)CCO)cc1	14	-17	0.9	1	1	12
O=C(CCNS(=O)(=O)c1cccs1)NCc1ccccc1	5	-6	0.8	0.2	83*	23
CC(=O)c1ccc(NC(=O)C2CCN(S(=O)(=O)c3cccc4cccnc34)CC2)cc1	-7	7	1.9	1	4	-86
COc1ccc(NC(=O)CN(c2cc(C)cc(C)c2)S(=O)(=O)c2c(C)noc2C)cc1	10	-6	0.8	0.9	7	17
Cc1c(C(=O)c2ccc(Cl)c(Cl)c2)cnc2cc3c(cc12)OCO3	-2	5	/	/	/	/
CC(C)OC(=O)c1ccc(NC(=O)c2ccco2)cc1	-3	1	0.5	0.4	57*	45
Cc1ccnn2cc3c(=O)n(C)c(=O)n(C)c3c12	2	1	0.8	1	-2	17
COc1cc(OC)c(OC)cc1NC(=O)CC1COc2ccccc2O1 (stereo unspecified)	8	-8	/	/	/	/
CCN(c1ccccc1)S(=O)(=O)c1ccc(NCC2COc3ccccc3O2)nc1 (stereo unspecified)	/	/	0.2	0.5	52*	84*
Cc1cc(NC(=O)CN2CC(C)OC(C)C2)n(-c2nc3ccccc3s2)n1 (stereo unspecified)	15	-17	0.4	0.4	57*	56*
COc1ccc(C(=O)NCCc2nnc(SCC(=O)Nc3ccccc3C(C)C)n2C)cc1	10	-12	0.7	0.6	44	30
